Results on six compounds are retold here after PubChem BioAssay (NCATS).

For assay [1], the target named is Lysosomal acid glucosylceramidase (Homo sapiens) (UniProt P04062). The experiment in a line: Glucocerebrosidase-p2 (AID 348; in the data active means potency below about 10 µM; further: potency means the concentration at half of the fitted maximal effect). Conditions: purified GBA, blue fluorogenic substrate, 40 min. The method, boiled down: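 Normal human glucocerebrosidase (0.2 nM) with blue fluorogenic substrate (80 uM final) in citrate/phosphate pH 5.9 with 10mM sodium taurocholate, 0.01% tween-20; 40 min RT, NaOH/glycine stop; fluorescence Ex 365/Em 440; AC50 from a titration from 0.6 nM upwards.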

Assay [2] has as its target Cytochrome P450 1A2 (Homo sapiens) (UniProt P05177). The experiment in a line: p450-cyp1a2 (AID 410; calls by dose curve; further: potency means the concentration at half of the fitted maximal effect). To be noted: recombinant CYP1A2, luciferin-ME demethylation, luminescence; series mostly up to 57 µM. The method, boiled down: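 Read-out is luminescence from luciferin produced by CYP1A2 demethylation of Luciferin-ME (100uM, at Km). Detection reagent stopped the 60 min NADPH-dependent reaction; signals were normalized to 57 uM furafylline.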

The nature of assay [3]: Stat Signaling Pathway (AID 446; active means well fitted curve in either direction with a large enough effect, not every such curve was filed as active;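 further: ME-180 cervical cancer cells given 40 pM IL-6 alongside compound; SIE-controlled beta-lactamase reporter measured as 460/530 nm FRET emission ratio; on the % scale 0 is the no-effect control and ±100 the full control effect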). To be noted: ME-180 SIE beta-lactamase reporter, IL-6 stimulated, 5 h; at 7.69 µM (top of the series) unless noted. Summed up: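 Emission at 460 and 530 nm (excitation 405 nm) reports SIE-controlled beta-lactamase in ME-180 cells. Cells received compound with 40 pM IL-6 for 5 hrs at 37 C; data scaled between 300 pM IL-6 and 125 nM JAK-inhibitor controls.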

Assay [4] concerns the target Glucocorticoid receptor (Homo sapiens) (UniProt P04150). The experiment in a line: GR-GFP Redistribution (AID 450;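 active means compounds whose dose series gives a full or clear partial fitted curve of increased nuclear translocation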; further: potency means the concentration at half of the fitted maximal effect). To be noted: U2OS GR-GFP nuclear translocation, laser cytometry, 2 h.
The target is the same in assay [5]. The experiment in a line: GR-EFC Redistribution (AID 451; calls by dose curve; further: potency means the concentration at half of the fitted maximal effect). To be noted: CHO-K1 GR-EFC translocation, beta-gal luminescence, 2 h. Summed up:
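CHO-K1 cells expressing nuclear EA and GR-ED fragments of b-gal; compounds titrated up to 46 uM final, 2 h at 37 C. GR nuclear translocation read as complemented b-gal luminescence after 1 h RT detection.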

Assay [6] has as its target Mitogen-activated protein kinase 10 (Mus musculus) (UniProt Q61831). The experiment in a line: JNK3 AlphaScreen Assay (AID 530; active means well fitted curve in either direction with a large enough effect, not every such curve was filed as active;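 further: kinase came from lysate of stimulated human HepG2 cells; signal reports phosphorylation of biotinylated GST-cJun 1-79 at Ser73 with 10 µM ATP; on the % scale 0 is the no-effect control and ±100 the full control effect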). To be noted: JNK3 lysate, c-Jun phosphorylation; series mostly up to 57.1 µM. The method, boiled down: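 HepG2 lysate (IL-1b/TNFa pre-activated) + biotin-GST-cJun 1-79 + anti-pSer73 cJun; cpd titration, 15 min RT; ATP 10 uM start; Tris pH 7.6, MgCl2, DTT, vanadate; beads in EDTA buffer; AlphaScreen.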
A general note: Bead proximity is the source of the signal in Alpha formats.

Assay [7] deals with 3',5'-cyclic-AMP phosphodiesterase 4B (Homo sapiens) (UniProt Q07343). The experiment in a line: qHTS Assay for Inhibitors of PDE-IV (AID 607; active means well fitted activation curve with a large enough effect in the main read-out, with a control signal flat, not every such curve was filed as active; further: % of control where 0% means no effect). Conditions: HEK293 ACTOne CNG channel cells, membrane potential fluorescence; series mostly up to 22.9 µM. The method, boiled down:
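The readout is membrane depolarisation from a cAMP-sensing CNG channel, detected with a potential dye at ex 535/em 590. Cells were HEK293-derived (endogenous PDE-IV) at 1000 cells/well, titrated up to 22.9 uM final.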
Background: qHTS replaces the single test concentration by a dilution series.

Assay [8] is described as follows: qHTS Assay for Identification of Small Molecule Agonists for Hypoxia Response Element Signaling Pathway (AID 914; active means well fitted activation curve with a large enough effect in the signal ratio, with a control signal flat, not every such curve was filed as active; the % refers to the signal ratio; further: potency means the concentration at half of the fitted maximal effect; on activation: % of control where 0% means no effect). Conditions: ME-180 HRE-bla reporter, beta-lactamase ratio, CoCl2, 17 h; activation: stronger effect = higher value. Summed up:
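Positive modulation of EC50 CoCl2-induced hypoxia response element signaling is measured in ME-180 cells with a beta-lactamase reporter. Compounds are titrated, incubation runs 17 hours, and %Activity derives from the blue/green ratio.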

For assay [9], the target named is Dual specificity protein kinase CLK4 (Homo sapiens) (UniProt Q9HAZ1). The experiment in a line: qHTS Assay for Inhibitors of CDC-like Kinase 4 (Kinase-Glo Assay) (AID 1770). Further: nearly all actives have a fitted effect of over 65% in size. Further: potency means the concentration at half of the fitted maximal effect. To be noted: recombinant Clk4, Kinase-Glo ATP depletion luminescence; series mostly up to 66.7 µM. The method, boiled down: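 Readout: Kinase-Glo luminescence from ATP left after a 4.5 h room-temperature reaction of 25 nM Clk4 with 100 uM RS peptide and 1 uM ATP (final). Buffer: 25 mM Tris pH 7.5, 10 mM MgCl2.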

The target is the same in assay [10]. In words: qHTS Assay for Inhibitors of CDC-like Kinase 4 (ADP-Glo Assay) (AID 1771). Further: nearly all actives have a fitted effect of over 70% in size. Further: potency means the concentration at half of the fitted maximal effect. Conditions: recombinant CLK4, ADP-Glo luminescence; series mostly up to 80 µM. Summed up:
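In this ADP-Glo format, 1 uM ATP and 100 uM RS peptide served as substrates for 25 nM Clk4 in Mg2+/EGTA/DTT/Triton buffer; reactions ran 1 hr at room temperature before luminescent ADP quantification.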

Assay [11] shares this target. In words: qHTS Assay for Inhibitors of CDC-like Kinase 4 (ADP-FP Assay) (AID 1795). Further: nearly all actives have a fitted effect of over 60% in size. Further: potency means the concentration at half of the fitted maximal effect. Conditions: Transcreener ADP fluorescence polarization; series mostly up to 50 µM. Summed up:
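FP readout: Orange Transcreener ADP2 tracer (4 nM) plus ADP antibody, read after 30 min at room temperature. Kinase step: 6.25 nM Clk4, 100 uM RS peptide, 1 uM ATP, pH 7.5, 1 h.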

Assay [12] addresses Ubiquitin carboxyl-terminal hydrolase 1 (Homo sapiens) (UniProt O94782). In words: Inhibitors of USP1/UAF1: Pilot qHTS (AID 504865).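 Further: rhodamine fluorescence freed from ubiquitin-rhodamine substrate followed over time; top concentration of the series differs between compounds; on the % scale 0 is the no-effect control and ±100 the full control effect; nearly all actives have a fitted effect of over 35% in size.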 Conditions: purified USP1/UAF1, Ub-rhodamine cleavage fluorescence; series mostly up to 54.9 µM. The method, boiled down:
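1nM USP1/UAF1 + cpd, 15 min RT; start w/ Ub-Rho 150nM final; kinetic FL 480/540 nm, 6 reads q60 s. Buffer 50mM HEPES pH 7.8, 0.5mM EDTA, 1mM TCEP, 0.01% Tween-20, 0.1 mg/ml BSA.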

A short description of assay [13]: Primary qHTS for small molecule stabilizers of the endoplasmic reticulum resident proteome: Secreted ER Calcium Modulated Protein (SERCaMP) assay (AID 1508630). Further: on the % scale 0 is the no-effect control and ±100 the full control effect. To be noted: SH-SY5Y GLuc-SERCaMP (Gaussia luciferase released on ER calcium loss) secretion, thapsigargin, luminescence; series mostly up to 38.4 µM. Summed up:
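The SH-SY5Y reporter protocol was run at 3 concentrations up to 38.3 uM (primary) or 11 concentrations (follow-up): 16 h compound, 100 nM thapsigargin for 4 h, then extracellular luciferase luminescence.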

A short description of assay [14]: NFAT Signaling Pathway (AID 444; active means well fitted curve in either direction with a large enough effect, not every such curve was filed as active;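 further: carbachol stimulus at about its EC50 of 1 µM final; on the % scale 0 is the no-effect control and ±100 the full control effect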). Conditions: Jurkat NFAT-bla M1, carbachol, beta-lactamase ratio, 5 h; at 7.69 µM (top of the series) unless noted. Summed up: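 Jurkat cells with NFAT-driven β-lactamase reporter and co-expressed M1 receptor, stimulated with carbachol (final 1 uM, ~EC50), compound titration, 5 h at 37 °C. CCF4 loaded 1 h at RT; 460/530 nm ratio gave %activity and AC50.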

Assay [15] addresses Cytochrome P450 3A4 (Homo sapiens) (UniProt P08684). The experiment in a line: qHTS Assay for Activators of Cytochrome P450 3A4 (AID 885). Further: nearly all actives have a fitted effect of over 65% in size. To be noted: recombinant CYP3A4, Luciferin-PPXE luminescence, 60 min; series mostly up to 57.1 µM. The method, boiled down: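 Activators are scored by enhanced luminescence from CYP3A4 conversion of luciferin-PPXE (25uM, equal to KM) to luciferin, after 60 min at RT with an NADPH-regenerating system.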

Assay [16] concerns the target Cytochrome P450 2C19 (Homo sapiens) (UniProt P33261). The experiment in a line: qHTS Assay for Inhibitors and Substrates of Cytochrome P450 2C19 (AID 899). Further: potency means the concentration at half of the fitted maximal effect; nearly all actives have a fitted effect of over 60% in size. Conditions: recombinant CYP2C19, luciferin-H EGE luminescence; series mostly up to 57.1 µM. Summed up: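 Luminescent read-out of luciferin formed from Luciferin-H EGE (10uM, equal to KM). Enzyme 5nM in 50mM KPO4; compound added, 10 min at 37C, then NADPH regenerating system for 60 min at 37C. Full inhibition defined by 57uM ketoconazole.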

The target in assay [17] is Cytochrome P450 3A4 (Homo sapiens) (UniProt P08684). In words: qHTS Assay for Inhibitors and Substrates of Cytochrome P450 3A4 (AID 884). Further: potency means the concentration at half of the fitted maximal effect; nearly all actives have a fitted effect of over 50% in size. To be noted: recombinant CYP3A4, Luciferin-PPXE luminescence; series mostly up to 57.1 µM. Summed up:
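Luminescent readout of luciferin produced by CYP3A4 (20 nM) dealkylation of Luciferin-PPXE, 25 uM (its KM). NADPH-driven reaction ran 60 min at RT after 10 min compound preincubation; data scaled to 57 uM ketoconazole as 100% inhibition.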

A short description of assay [18]: AP1 Signaling Pathway (AID 357; active means well fitted curve in either direction with a large enough effect, not every such curve was filed as active). Conditions: ME-180 (cervical carcinoma) AP-1-bla reporter, EGF-induced, beta-lactamase ratio, 5 h; at 7.69 µM (top of the series) unless noted. Summed up:
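Cells are seeded overnight, exposed to compound titrations and an EC50 level of EGF for 5 hours at 37 °C, then loaded with CCF4 dye for 2.5 hours. Beta-lactamase activity under the AP-1 element is read as a blue/green ratio.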

A number with no mark means an inactive call. Records with an inconclusive call do not appear. Calls of active or inactive are those of the source. Unless noted, the call rests on the fitted dose curve; in most records, active means well fitted curve in the direction sought with a large enough effect; inconclusive means small, poorly fitted or top-dose-only effect, or another doubt; inactive means no such curve, though single readings can be large; an effect the other way counts as inactive or inconclusive. Where only a bound is given, the exact number is not on record here.

Sequence of 3',5'-cyclic-AMP phosphodiesterase 4B (Homo sapiens) (Q07343 whole entry, looked up): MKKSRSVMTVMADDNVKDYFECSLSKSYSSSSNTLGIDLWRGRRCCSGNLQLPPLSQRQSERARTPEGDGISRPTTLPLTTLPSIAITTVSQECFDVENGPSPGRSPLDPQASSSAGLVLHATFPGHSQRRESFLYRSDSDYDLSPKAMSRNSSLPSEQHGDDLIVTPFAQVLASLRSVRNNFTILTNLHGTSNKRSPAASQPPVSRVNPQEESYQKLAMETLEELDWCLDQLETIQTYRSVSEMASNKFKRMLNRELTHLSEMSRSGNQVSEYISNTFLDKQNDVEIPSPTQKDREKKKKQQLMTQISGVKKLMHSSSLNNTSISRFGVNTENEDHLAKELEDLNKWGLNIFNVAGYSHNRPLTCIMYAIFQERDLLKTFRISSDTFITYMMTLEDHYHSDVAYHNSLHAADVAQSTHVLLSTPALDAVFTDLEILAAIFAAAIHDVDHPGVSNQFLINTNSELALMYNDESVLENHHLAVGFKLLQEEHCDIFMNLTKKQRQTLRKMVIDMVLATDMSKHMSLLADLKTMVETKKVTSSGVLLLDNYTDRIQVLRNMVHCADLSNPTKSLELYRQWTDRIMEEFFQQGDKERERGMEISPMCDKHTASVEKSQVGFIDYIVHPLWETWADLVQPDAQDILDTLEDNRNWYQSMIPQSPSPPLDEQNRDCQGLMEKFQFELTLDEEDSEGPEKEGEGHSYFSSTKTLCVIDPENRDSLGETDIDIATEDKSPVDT
Sequence of Dual specificity protein kinase CLK4 (Homo sapiens) (Q9HAZ1 whole entry, looked up): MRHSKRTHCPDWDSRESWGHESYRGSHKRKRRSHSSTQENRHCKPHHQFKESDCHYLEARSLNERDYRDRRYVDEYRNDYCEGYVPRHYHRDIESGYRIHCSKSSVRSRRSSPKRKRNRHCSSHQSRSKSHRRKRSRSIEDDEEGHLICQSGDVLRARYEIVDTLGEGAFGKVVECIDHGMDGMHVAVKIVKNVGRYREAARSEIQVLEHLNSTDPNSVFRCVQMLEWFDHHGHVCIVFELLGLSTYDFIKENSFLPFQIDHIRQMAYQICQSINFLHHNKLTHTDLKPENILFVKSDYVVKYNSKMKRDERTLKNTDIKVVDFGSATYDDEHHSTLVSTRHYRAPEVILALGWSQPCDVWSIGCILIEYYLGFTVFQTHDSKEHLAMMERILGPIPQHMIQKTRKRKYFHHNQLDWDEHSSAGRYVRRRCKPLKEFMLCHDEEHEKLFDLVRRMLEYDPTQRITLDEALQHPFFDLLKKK
Sequence of Lysosomal acid glucosylceramidase (Homo sapiens) (P04062 whole entry, looked up): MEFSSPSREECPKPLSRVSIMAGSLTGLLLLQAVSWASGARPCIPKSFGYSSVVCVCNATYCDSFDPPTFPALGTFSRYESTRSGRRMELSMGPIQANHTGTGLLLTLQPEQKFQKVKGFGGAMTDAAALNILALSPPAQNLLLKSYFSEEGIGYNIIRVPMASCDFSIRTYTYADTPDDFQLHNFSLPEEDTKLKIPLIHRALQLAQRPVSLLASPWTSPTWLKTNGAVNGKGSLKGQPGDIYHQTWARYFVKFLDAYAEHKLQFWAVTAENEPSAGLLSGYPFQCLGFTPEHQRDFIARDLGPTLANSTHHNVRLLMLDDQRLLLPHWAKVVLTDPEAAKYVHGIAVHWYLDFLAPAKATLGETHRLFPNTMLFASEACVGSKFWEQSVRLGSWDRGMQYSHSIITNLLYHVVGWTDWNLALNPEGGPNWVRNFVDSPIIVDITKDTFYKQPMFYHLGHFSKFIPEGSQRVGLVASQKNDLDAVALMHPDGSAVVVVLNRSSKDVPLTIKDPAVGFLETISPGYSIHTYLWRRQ
Sequence of Ubiquitin carboxyl-terminal hydrolase 1 (Homo sapiens) (O94782 whole entry, looked up): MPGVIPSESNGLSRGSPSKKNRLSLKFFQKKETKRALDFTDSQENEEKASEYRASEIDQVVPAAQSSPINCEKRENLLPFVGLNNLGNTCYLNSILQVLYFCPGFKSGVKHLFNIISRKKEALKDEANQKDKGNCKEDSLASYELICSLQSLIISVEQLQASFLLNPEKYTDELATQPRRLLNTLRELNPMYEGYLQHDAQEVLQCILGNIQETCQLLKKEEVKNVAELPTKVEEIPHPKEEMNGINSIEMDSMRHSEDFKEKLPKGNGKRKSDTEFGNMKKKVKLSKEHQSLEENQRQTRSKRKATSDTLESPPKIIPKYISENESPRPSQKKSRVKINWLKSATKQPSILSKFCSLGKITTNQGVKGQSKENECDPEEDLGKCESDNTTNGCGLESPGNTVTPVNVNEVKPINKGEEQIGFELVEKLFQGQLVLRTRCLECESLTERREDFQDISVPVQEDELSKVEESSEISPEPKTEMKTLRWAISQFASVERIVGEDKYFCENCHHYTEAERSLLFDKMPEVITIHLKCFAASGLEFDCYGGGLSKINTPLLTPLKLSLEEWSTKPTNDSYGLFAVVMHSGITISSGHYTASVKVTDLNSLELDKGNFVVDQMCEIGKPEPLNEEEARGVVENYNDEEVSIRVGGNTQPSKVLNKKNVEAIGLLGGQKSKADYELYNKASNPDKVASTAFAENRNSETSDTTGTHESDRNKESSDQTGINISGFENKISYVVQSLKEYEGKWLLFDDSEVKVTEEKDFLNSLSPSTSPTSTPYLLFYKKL
Sequence of Glucocorticoid receptor (Homo sapiens) (P04150 whole entry, looked up): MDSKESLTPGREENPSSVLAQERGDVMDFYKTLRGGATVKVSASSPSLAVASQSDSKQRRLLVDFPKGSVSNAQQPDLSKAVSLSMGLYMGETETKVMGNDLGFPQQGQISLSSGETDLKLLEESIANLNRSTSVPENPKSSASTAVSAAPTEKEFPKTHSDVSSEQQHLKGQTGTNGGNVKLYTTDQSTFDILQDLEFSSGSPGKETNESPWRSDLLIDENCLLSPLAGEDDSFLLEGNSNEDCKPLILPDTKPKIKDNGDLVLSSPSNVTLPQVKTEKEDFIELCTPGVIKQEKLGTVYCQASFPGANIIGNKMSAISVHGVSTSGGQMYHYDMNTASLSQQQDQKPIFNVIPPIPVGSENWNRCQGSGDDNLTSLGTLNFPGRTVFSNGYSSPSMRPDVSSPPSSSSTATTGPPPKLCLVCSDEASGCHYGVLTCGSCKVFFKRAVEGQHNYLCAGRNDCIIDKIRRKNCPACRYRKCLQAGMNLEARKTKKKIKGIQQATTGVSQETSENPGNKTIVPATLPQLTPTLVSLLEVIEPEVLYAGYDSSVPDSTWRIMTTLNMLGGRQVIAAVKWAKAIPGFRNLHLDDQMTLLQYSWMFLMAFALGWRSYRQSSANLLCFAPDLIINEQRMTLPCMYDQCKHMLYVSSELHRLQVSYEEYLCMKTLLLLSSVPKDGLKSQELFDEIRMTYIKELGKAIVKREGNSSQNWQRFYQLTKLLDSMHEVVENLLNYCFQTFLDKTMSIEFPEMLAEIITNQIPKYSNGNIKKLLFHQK
Sequence of Cytochrome P450 1A2 (Homo sapiens) (P05177 whole entry, looked up): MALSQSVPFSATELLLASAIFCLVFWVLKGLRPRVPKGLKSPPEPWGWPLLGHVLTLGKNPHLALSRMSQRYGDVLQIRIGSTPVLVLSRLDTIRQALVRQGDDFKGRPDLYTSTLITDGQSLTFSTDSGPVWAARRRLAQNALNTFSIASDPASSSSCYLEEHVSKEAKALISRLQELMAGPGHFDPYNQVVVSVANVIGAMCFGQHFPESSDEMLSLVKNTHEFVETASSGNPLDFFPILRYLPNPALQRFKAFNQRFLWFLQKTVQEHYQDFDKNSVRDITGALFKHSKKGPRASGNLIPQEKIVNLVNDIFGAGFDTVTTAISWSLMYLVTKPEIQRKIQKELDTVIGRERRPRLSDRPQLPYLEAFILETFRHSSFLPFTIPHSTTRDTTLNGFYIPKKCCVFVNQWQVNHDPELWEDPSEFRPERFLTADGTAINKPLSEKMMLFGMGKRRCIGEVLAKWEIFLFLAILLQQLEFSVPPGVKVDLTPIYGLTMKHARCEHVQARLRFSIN
Sequence of Cytochrome P450 3A4 (Homo sapiens) (P08684 whole entry, looked up): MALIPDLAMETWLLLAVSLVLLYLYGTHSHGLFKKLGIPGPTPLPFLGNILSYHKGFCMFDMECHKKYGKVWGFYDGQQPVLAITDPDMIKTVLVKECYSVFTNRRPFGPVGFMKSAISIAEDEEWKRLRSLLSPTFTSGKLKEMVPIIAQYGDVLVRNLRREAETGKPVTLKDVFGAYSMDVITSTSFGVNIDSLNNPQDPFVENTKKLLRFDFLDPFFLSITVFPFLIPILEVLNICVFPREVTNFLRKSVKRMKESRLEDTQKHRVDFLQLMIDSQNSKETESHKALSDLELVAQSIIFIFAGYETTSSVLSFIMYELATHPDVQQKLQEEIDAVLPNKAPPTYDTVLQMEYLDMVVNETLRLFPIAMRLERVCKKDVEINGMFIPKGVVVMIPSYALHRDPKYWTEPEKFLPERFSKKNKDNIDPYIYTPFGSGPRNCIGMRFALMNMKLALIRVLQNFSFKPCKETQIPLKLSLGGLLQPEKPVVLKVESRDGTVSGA
Sequence of Cytochrome P450 2C19 (Homo sapiens) (P33261 whole entry, looked up): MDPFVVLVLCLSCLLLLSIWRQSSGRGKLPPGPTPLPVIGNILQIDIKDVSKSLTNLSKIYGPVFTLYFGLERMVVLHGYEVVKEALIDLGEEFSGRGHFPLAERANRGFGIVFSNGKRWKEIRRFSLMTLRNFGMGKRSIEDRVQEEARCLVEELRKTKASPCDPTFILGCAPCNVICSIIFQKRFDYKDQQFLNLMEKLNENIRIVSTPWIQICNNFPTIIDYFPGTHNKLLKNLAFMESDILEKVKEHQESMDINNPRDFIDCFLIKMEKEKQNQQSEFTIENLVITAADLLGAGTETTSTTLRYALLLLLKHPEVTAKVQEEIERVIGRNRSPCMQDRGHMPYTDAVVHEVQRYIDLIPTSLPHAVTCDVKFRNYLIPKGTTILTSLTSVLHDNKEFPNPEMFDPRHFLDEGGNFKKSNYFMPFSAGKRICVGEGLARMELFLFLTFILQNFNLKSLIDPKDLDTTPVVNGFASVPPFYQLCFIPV

`O=c1c(-c2ccc(F)cc2)nc2cnc(N3CCOCC3)nc2n1Cc1ccc(F)cc1`: the Potency in assay [1] is over 11.4 µM; in [2], 20 µM (active); in assay [4] it was over 9.22 µM; in assay [5], over 46 µM; in assay [8], 0.398 µM (active). Further, the activity, negative = inhibition in [3] was 105% [activator] (active). The Potency result in assay [6], in assay [7], in assay [9], in [10], in assay [11] and in assay [12] was “inactive” throughout. For the same compound, the result in assay [13] was inactive.

Take `Cn1cc(-c2nc3cnc(N4CCNCC4)nc3n(Cc3ccc(F)cc3)c2=O)c2ccccc21`: the Potency in assay [1] is over 11.4 µM; in assay [2], 20 µM (active); in assay [4], over 9.22 µM; in [5] it was over 46 µM; in assay [16] it was 7.94 µM (active). For the same compound, the activity change, negative = inhibition in assay [14] was 68.4% [activator] (active). The Potency result in assay [7], in assay [15], in [9], in assay [10] and in [11] was “inactive” each time. The outcome in assay [13] was inactive.

As for `CN(C)c1ccc(-c2cncnc2Nc2ccc(F)cc2)cc1`, the Potency in assay [1] was over 11.4 µM; in assay [2], 0.501 µM (active); in assay [4] it was over 46 µM; in assay [5], over 46 µM; in [17], 0.794 µM (active); in assay [16], 0.794 µM (active). Moreover, the Potency in [9] and in [10] was 10 µM (active) each time. The activity, negative = inhibition in assay [3] was -2.86%. The Potency result in assay [15], in assay [11] and in [12] was “inactive” throughout. In addition, in [13], the result was inactive.

Take `COc1ccc(-n2c(=O)c(-c3cccs3)nc3cnc(Nc4ccccc4)nc32)cc1`: the Potency in [1] was over 11.4 µM; in assay [4], over 9.22 µM; in assay [5], over 46 µM. Also, the activity change, negative = inhibition in assay [18] is -7.98%. In [3], the activity, negative = inhibition is -8.99%. The Potency entry in assay [6], in assay [7], in assay [9], in [10], in assay [11] and in assay [12] was “inactive” in each case. In addition, the outcome in assay [13] was inactive.

For the compound `COc1ccccc1CNc1cc(-c2ccc(C(=O)N(C)C)cc2)ncn1`, the Potency was over 11.4 µM in assay [1]; 7.94 µM (active) in assay [2]; over 46 µM in assay [4]; over 46 µM in assay [5]; 7.08 µM (active) in assay [9]; 7.08 µM (active) in assay [10]. For the same compound, the Potency in assay [11] was 11.2 µM (active). Also, the activity change, negative = inhibition in assay [14] was 8.83%. For the same compound, the Potency entry in assay [6], in assay [15] and in assay [12] was “inactive” each time. The activation in assay [8] is 6.06%. The result in assay [13] was inactive.

As to `COc1ccc(CNc2ncncc2-c2ccc(C(=O)N(C)C)cc2)c(OC)c1`, the results for the activity change, negative = inhibition in [18] and in [14] were -28.8% and 18.9%, respectively. The Potency was 15.8 µM (active) in assay [2], over 46 µM in assay [4], over 46 µM in [5] and 0.501 µM (active) in [17]. Also, the activity, negative = inhibition in assay [3] is -21%. For the same compound, the Potency result in [6], in assay [15], in [9], in assay [10], in assay [11] and in [12] was “inactive” each time. Also, the outcome in [13] was inactive.
